# Assay results taken from PubChem BioAssay (NCI).
# About 83,000 compounds went through this panel and 20% of them were active in at least one assay; those are over-represented in the sample as a whole.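 96-well plates, one dose, 48 hours. Percent growth reported; active if below 10.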 A number with no mark means an inactive call. Calls of active or inactive are those of the source.
# Test system: HL-60(TB) leukemia
# Assay: NCI-60 one-dose screen, 48 h (100 = growth as untreated, 0 = no growth, -100 = all killed)
# Conditions: 10 µM unless noted
row,Structure (SMILES),growth
1,O=C(/C=C1\C=CN(CCCCO)c2ccccc21)n1ccc2ccccc21,114%
2,O=C(CSc1nnc(-c2ccc(Cl)cc2)n1-c1ccccc1)Nc1ccc(F)cc1,95.3%
3,O=C(O)CNS(=O)(=O)c1ccc(Oc2ccc(S(=O)(=O)NCC(=O)O)cc2)cc1,91%
4,COC(=O)C(Cc1ccccc1)Nc1nc(NC(Cc2ccccc2)C(=O)OC)nc(N2CCOCC2)n1 (stereo not given),103%
5,COc1cc(N=Cc2sc(Nc3nccs3)nc2O)cc(OC)c1OC,82.8%
6,C/C(=N\NC(N)=O)c1c(O)sc(=O)[nH]c1=O,96.2%
7,O=C(NNc1nc2cc(F)ccc2n2c(CN3CCC(O)C3)ccc12)c1cnccn1 (stereo not given),-14.8% (active)
8,NC(N)=Nc1ccc(Oc2cccc(NC(N)=Nc3ccc(I)cc3F)c2)cc1,67.4%
9,O=C(Nc1cccc(Cl)c1)Nc1nc2ccc([N+](=O)[O-])cc2s1,-40% (active)
10,CC(=O)Nc1cccc(Nc2nc(N[C@@H](C)c3ccccc3)c3ccccc3n2)c1,-50.7% (active)
11,CCCCCCCCCCCC(=O)NC(C)(C)C(=O)N1CCCC1C(=O)NC(C)(C)C(=O)NC(C)(C)C(=O)N1CCCC1C(=O)NC(C)(C)C(=O)NC(C)(C)C(=O)N1CCCC1C(=O)NC(C)C(=O)NCCC(=O)NC(C)C(=O)NC(C)(C)C(=O)NC(C)(C)C(=O)NC(C)(C)C(=O)NCCC(=O)NC(C)(C)C(=O)NC(C)(C)C(=O)NC(C)(C)C(=O)NC(C)C(=O)NCCC(=O)O (stereo not given),-66.3% (active)
12,CN1CCc2c(sc3ncnc(N/N=C/c4ccc(Cl)c(Cl)c4)c23)C1,-58.2% (active)
13,CN1CCN(c2ccc(Nc3nc(NCCCNS(=O)(=O)c4cccc5ccccc45)c4sccc4n3)cc2)CC1,-45.2% (active)
14,COc1cc2nc(Cl)nc(Nc3cccc(C4=Nc5c(N)nc(N)nc5NC(c5ccc6c(c5)OCO6)C4)c3)c2cc1OC (stereo not given),68.4%
15,CCOC(=O)c1c(Nc2ccccc2)nn2c(N)c(C#N)c(-c3ccc(OC)cc3)nc12,112%
16,O=C(Nc1ccc(F)c(F)c1)c1cc(-c2ccc(F)cc2F)ccc1O,-30.8% (active)
17,O=C(C[n+]1ccnc2ccccc21)c1ccc(O)c(O)c1,-24.7% (active)
18,C=C(C)[C@@H]1CC[C@]2(C(=O)ON)CC[C@]3(C)[C@H](CC[C@@H]4[C@@]5(C)C/C(=C/c6ccc(Br)cc6)C(=O)C(C)(C)[C@@H]5CC[C@]43C)[C@@H]12,43.6%
19,C#CCOc1ccc(/C=N\Nc2nc(-c3ccc(C)cc3)cs2)cc1OC,69.5%
20,CC(=O)c1ccc(Nc2nc(SC(C)C)nc(-c3ccccc3)c2C#N)cc1,83.8%

row,Structure (SMILES),growth
1,C=CCn1c(SCC(=O)Nc2ccc(C(=O)/C=C/c3cc(OC)c(OC)c(OC)c3)cc2)nnc1-c1c[nH]c2ccccc12,-15.1% (active)
2,Clc1ccc2oc3c(NCCCN4CCOCC4)c4ccccc4nc3c2c1,20.8%
3,C=C(C)[C@@H]1CC[C@]2(COP(=O)(OCC)OCC)CC[C@]3(C)[C@H](CC[C@@H]4[C@@]5(C)CCCNC(C)(C)[C@@H]5CC[C@]43C)[C@@H]12,-56.4% (active)
4,Cc1ccc2c(n1)C(=O)C(Cl)=C(Nc1cccc(C)c1C)C2=O,-23.2% (active)
5,O=C(Nc1nonc1-c1ccccc1)c1ccc(C(F)(F)F)cc1,79.1%
6,N#Cc1c(Nc2ccccc2)nn2c(-c3ccc([N+](=O)[O-])cc3)ccnc12,93.9%
7,COc1cc(/C=C/C(=O)c2ccc(NC(=O)CSc3nnc(-c4ccc(-c5nc6ccc(Cl)cc6[nH]5)cc4)o3)cc2)cc(OC)c1OC,73.6%
8,O=C(/C=C/Nc1ccc(S(=O)(=O)Nc2ncccn2)cc1)c1ccc(N=Cc2c(O)[nH]c3ccccc23)cc1,99.6%
9,O=S(=O)(Nc1cccc2ccccc12)c1ccc(-c2cnc(C3CC3)o2)cc1,-16.2% (active)
10,O=c1c2cc(-c3ccc(F)cc3F)ccc2n(O)c(=O)n1-c1cccc(C(F)(F)F)c1,-50.2% (active)
11,CC(=O)c1ccc(Nc2nc(SCC(C)C)nc(-c3ccc(F)cc3)c2C#N)cc1,103%
12,Fc1ccc(-c2nc(C(Cl)Cl)nc3cc(-c4ccccc4)nn23)cc1,-8.76% (active)
13,C(=C(\C1=NCCN1)n1cnc2ccccc21)/c1cccc2ccccc12,71.6%
14,C/C(CC1(O)C(=O)Nc2ccccc21)=N\O (stereo not given),97%
15,Cn1cc(-c2nc(N)nnc2-c2c[nH]c3ccc(Br)cc23)c2cc(F)ccc21,75.3%
16,CC1=C(SCC(=O)OCCCCCC(C)C)C(=O)c2ccccc2C1=O,86.8%
17,NC(=O)N1N=C(c2cc3ccccc3oc2=O)CC1c1cn(-c2ccccc2)nc1-c1ccc(Cl)cc1 (stereo not given),47%
18,CCOC(=O)C(=O)CC(=O)N1C(=S)NC(=O)C1CC(C)C (stereo not given),111%
19,Cc1csc(/N=C(N)/N=C(\N)c2cccc(Br)c2)n1,91.3%
20,COc1ccc2c(c1)c(-c1nnc(N)nc1-c1cn(C)c3ccccc13)cn2C,72.6%
